Source: PubChem BioAssay (EPA / NIEHS)
Several values for one entry are separate records, joined by “and”; a condition that tells them apart may be missing. Equal entries are not always repeated. Records with an inconclusive call do not appear. The source holds several records for some structures; these can differ, active in one and inactive in another. Activity calls are given as the source filed them. The calls were made as follows: active = hit-call score of the fitted dose curve at least 0.9, where 1 is the maximum; inconclusive = response in the unintended direction; inactive = score below 0.9.

Molecular target: zebrafish Estrogen Receptor (ER1), esr1 (gene 259252) (UniProt P57717)
Experiment: ATG_zfER1_XSP2: Attagene TRANS-FACTORIAL Multi-Species (XSP2) HepG2 Assay for zebrafish Estrogen Receptor (ER1) (AID 2283816)
Experimental: ATG_XSP2_multi-species_TRANS is a cell-based, multiplexed assay created by modifying the existing Attagene TRANS-FACTORIAL system to include a panel of nuclear receptors from some or all the following species: human (Homo sapiens), mouse (Mus musculus), frog (Xenopus laevis), zebrafish (Danio rerio), chicken (Gallus gallus), and turtle (Chrysemys picta). The ECOTOX-FACTORIAL format uses HepG2, a human liver cell line, with measurements taken at 24 hours after chemical dosing in a 24-well plate. Xsp2 included 3 nM 6-alpha-fluorotestosterone and 1.5 nM norgestrel to stimulate the androgen receptor.ATG_zfER1_XSP2 is one of 29 assay components measured or calculated from the ATG_XSP2_multi-species_TRANS assay. It is designed to make measurements of mRNA induction, a form of inducible reporter, as detected with fluorescence intensity signals by Reverse transcription polymerase chain reaction (RT-PCR) and Capillary electrophoresis technology.The assay endpoint ATG_zfER1_XSP2 was analyzed in the positive analysis fitting direction relative to DMSO as the negative control and baseline of activity. Using a type of inducible reporter, measures of mRNA for gain-of-signal activity can be used to understand the reporter gene at the transcription factor-level as they relate to the gene ER. Furthermore, this assay endpoint can be referred to as a primary readout, because this assay has produced multiple assay endpoints where this one serves a reporter gene function. To generalize the intended target to other relatable targets, this assay endpoint is annotated to the nuclear receptor intended target family, where the subfamily is steroidal.
Human liver HepG2 cells are transiently transfected with multiple reporter transcription units (MRTUs) in 6-well plates using FuGene 6 reagent (Roche; 3 ml FuGene/1 mg DNA). The MRTU constructs are regulated by a cis-regulating element (promoter). […] A major difference between the CIS and TRANS system is that in CIS activities of endogenous TFs are measured, whereas the TRANS assay evaluates changes in activities of exogenous, chimeric NR-Gal4 proteins. […] At the end of 24 hour incubation, total RNA was isolated using TriZol reagent (Invitrogen). The isolated RNA is then reverse-transcribed using oligo(dT) primer and Mo-MLV reverse transcriptase (Invitrogen) with DNAse I (Ambion) treatment for 30 min. The one-tenth of the produced cDNA was amplified by PCR using Taq DNA polymerase (Invitrogen) and two reporter sequence-specific primers. The PCR products were fluorescently labeled by primer extension with 6-arboxyfluorescein (6-FAM) 5'-labeled reporter sequence-specific primer (2 min at 95 C, 20 s at 68 C and 10 min at 72 C) and these products were digested with 5U of HpaI (New England Biolabs) for 2h at 37 C. The fragments were purified using Qiaquick PCR columns (Qiagen), analyzed on an ABI 3130xL genetic analyzer (Applied Biosystems) with peak positions identified by using a set of X-rhodamine (ROX)-labeled MapMarker1000 molecular weight standards (BioVentures). The raw capillary electrophoresis data was processed using Attagraph software (Attagene).

zebrafish Estrogen Receptor (ER1), esr1 (gene 259252), sequence (P57717 whole entry, looked up): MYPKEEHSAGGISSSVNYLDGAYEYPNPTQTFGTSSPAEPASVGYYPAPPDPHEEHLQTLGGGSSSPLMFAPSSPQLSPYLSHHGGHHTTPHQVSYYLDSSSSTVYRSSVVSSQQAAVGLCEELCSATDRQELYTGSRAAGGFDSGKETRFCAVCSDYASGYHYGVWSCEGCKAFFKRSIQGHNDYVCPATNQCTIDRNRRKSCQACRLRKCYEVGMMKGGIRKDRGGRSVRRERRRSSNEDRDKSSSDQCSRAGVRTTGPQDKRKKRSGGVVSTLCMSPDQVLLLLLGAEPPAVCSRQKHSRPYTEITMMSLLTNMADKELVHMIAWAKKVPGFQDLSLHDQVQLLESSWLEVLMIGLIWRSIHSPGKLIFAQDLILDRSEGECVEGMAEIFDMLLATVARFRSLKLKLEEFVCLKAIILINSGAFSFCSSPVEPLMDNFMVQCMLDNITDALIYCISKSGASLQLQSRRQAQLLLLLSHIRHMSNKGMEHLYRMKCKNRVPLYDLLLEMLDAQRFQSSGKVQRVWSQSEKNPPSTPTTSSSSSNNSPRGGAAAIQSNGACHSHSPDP

Row | SMILES | outcome | AC50
1 | Oc1ccc2cc(SSc3ccc4cc(O)ccc4c3)ccc2c1 | inactive | 2.96 µM (active)
2 | BrCc1cccc(Oc2ccccc2)c1 | inactive | 100 µM (active)
3 | OCc1cccc(Oc2ccccc2)c1 | inactive | 37.7 µM (active)
4 | CCCCC(CC)COC(=O)c1ccc(O)cc1 (stereo not given) | – | 52.2 µM (active)
5 | O=c1c(O)c(-c2ccc(O)cc2)oc2cc(O)cc(O)c12 | – | 1.68 µM (active) and 954 nM (active)
6 | Clc1ccc(C(c2ccccc2Cl)C(Cl)Cl)cc1 (stereo not given) | – | 4.61 µM (active) and 12.7 µM (active)
7 | Cc1cc(=O)oc2cc(N(C)C)ccc12 | inactive | –
